High-throughput results (PubChem)
A selection: hits, their analogues and other compounds. The true share with any hit is near 1.3%.
CCHF vOTU inh-1: blocks the CCHF virus ovarian tumor domain protease; CCHFV vOTU protease, Pep-AMC fluorescence; inhibition, % at 11.5 µM; 370,000 compounds, 0.55% hits; AID 651958
PriA SSB inh: inhibitors of Klebsiella pneumoniae PriA binding to SSB C-terminal tail; AlphaScreen SSBct-PriA binding, biotinylated peptide; inhibition, % at 33 µM; 430,000 compounds, 0.6% hits; in the data active = inhibition mostly above about 37%, no sharp cut-off; inactive = mostly below about 20%
SARS 3CLpro inh: SARS-CoV 3CLpro protease inhibition | inhibition, % at 6 µM | 290,000 compounds, 0.14% hits | P0C6X7 | recombinant SARS-CoV 3CLpro, quenched FRET peptide cleavage; in the data active = inhibition above about 12%
TcdB GH inh: blocks C. difficile toxin B glycohydrolase activity; TcdB glycohydrolase enzymatic assay, plate reader; inhibition, % at 9.99 µM; 350,000 compounds, 0.24% hits; AID 652162; in the data active = inhibition above about 10%
BH1578 lux ind: inducers of Vibrio cholerae quorum light production without autoinducers; 350,000 compounds, 0.16% hits; activation, % at 18.7 µM; V. cholerae BH1578 lux reporter, luminescence, 6 h; in the data active = activation mostly above about 9.7%, no sharp cut-off
VHR inh abs: inhibitors of human VHR1 phosphatase (DUSP3). AID 1654. inhibition, % at 13.3 µM. recombinant VHR phosphatase, pNPP absorbance. 290,000 compounds, 0.52% hits; in the data active = inhibition above about 50%
Target sequence (P51452 whole entry, looked up): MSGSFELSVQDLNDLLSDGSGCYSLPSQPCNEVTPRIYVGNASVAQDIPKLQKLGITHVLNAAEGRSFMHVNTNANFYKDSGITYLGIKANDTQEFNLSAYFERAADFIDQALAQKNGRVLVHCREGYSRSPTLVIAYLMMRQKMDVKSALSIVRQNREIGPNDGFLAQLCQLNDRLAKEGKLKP
CCHF vOTU inh-2: CCHFV vOTU protease inhibition, confirmation | shares compounds with CCHF vOTU inh-1 | Recombinant CCHFV vOTU, Pep-AMC fluorescence | inhibition, % at 11.5 µM | 1,900 compounds, 17% hits | AID 686976
A number is an active result; – = inactive; · = no result shown. Rule as the data show it, unless noted: active = inhibition above about 30%; inactive = the rest.

SMILES	CCHF vOTU inh-1	PriA SSB inh	SARS 3CLpro inh	TcdB GH inh	BH1578 lux ind	VHR inh abs	CCHF vOTU inh-2
CCOc1ccccc1NC(=O)COC(=O)c1ccccc1SCC(=O)N1CCCC1	36.7	–	·	–	–	·	–
CCc1nn(CC(=O)NCCCN(CC)Cc2ccccc2)c(=O)c2cc3sccc3n12	34.9	–	–	·	–	–	–
COc1ccc(C(=O)/C=C/c2ccc(OCc3ccccc3)cc2)cc1CSCC(=O)O	36.2	–	–	–	–	–	–
COC1C(OC(=O)/C=C/C=C/C=C/C=C/C(=O)O)CCC2(CO2)C1C1(C)OC1CC=C(C)C (stereo unspecified) (tested in a mixture with another compound)	30.3	·	·	–	–	·	–
Cc1cc(C(=O)N(CCCN(C)C)c2nc3ccc(F)cc3s2)on1	·	–	·	·	·	·	·
COCCNC(=O)CSc1nc(-c2ccc(OC)c(OC)c2)cc(C(F)(F)F)n1	–	–	–	·	–	–	·
COc1ccc(C)cc1-n1cnc2sc(C)c(C)c2c1=O	30	·	·	–	–	·	–
Cc1[nH][nH]c(=O)c1C(c1c(C)[nH][nH]c1=O)c1cn(Cc2cccc3ccccc23)c2ccccc12	48.0	–	–	·	–	–	–
Cn1cccc1[C@@H](O)CNC(=O)c1cccc2ccccc12	·	–	·	·	·	·	·
CCN(CC)C(=O)[C@H]1C[C@H](CC(=O)NCc2cccc(C(F)(F)F)c2)C(=O)N2CCc3c([nH]c4ccc(Cl)cc34)[C@]12C	32	–	·	–	–	·	–
CCCCn1c(NS(=O)(=O)c2ccc(C)cc2)c(S(=O)(=O)c2ccccc2)c2nc3ccccc3nc21	90	–	–	–	–	–	–
CCOC(=O)C1CCN(C(=O)c2cc3c(OC)c(OC)c(OC)cc3[nH]2)CC1	–	–	–	–	–	·	·
COCCNC(=O)NC12CC3(C)CC(C)(CC(C)(C3)C1)C2	35	–	–	–	–	–	–
COc1ccc(CCC(=O)NCC#CCOc2ccc3c(c2)OCO3)cc1	·	–	·	·	·	·	·
Cn1cc(/C=C2\SC(=S)N(NC(=O)c3ccccc3Cl)C2=O)c2ccccc21	30.7	–	–	–	–	–	–
COc1ccc2c(n1)Sc1nc3ccccc3nc1N2	59.5	–	–	–	–	–	–
C=CCc1ccccc1OCCSc1nc2ccccc2n1CC(=O)N1CCOCC1	·	–	·	·	·	·	·
NC1=C(Cl)C(=O)c2ccc(S(N)(=O)=O)cc2C1=O	102.8	–	·	–	–	·	99.5
COC(=O)[C@@]12C[C@@H](CC(=O)NCc3cccc(C(F)(F)F)c3)C(=O)N(Cc3cccc4ccccc34)C1=CCC(C)(C)C2	31	·	·	–	·	·	–
CN(C)c1ccc(C=c2c3ccccc3n3c2c2c([n+]3C)CCCC2)cc1	34.6	–	·	–	·	·	–
O=S(=O)(Nc1ccc(-c2cn3c(n2)SCC3)cc1)c1cccc(C(F)(F)F)c1	·	–	·	·	·	·	·
Cc1ccn(-c2ccc(Nc3ccc(NC(=O)C4CCCO4)cc3)nn2)n1 (stereo unspecified)	·	–	·	·	·	·	·
COc1cc(C(c2c(C(=O)O)[nH]c3ccccc23)c2c(C(=O)O)[nH]c3ccccc23)ccc1OCc1ccccc1	38.7	–	–	–	–	–	–
COc1ccc(NC(=O)c2cc(Cl)ccc2Cl)cc1N1CCCCC1=O	·	–	·	·	·	·	·
CCCCCCCCN1C(=O)[C@@H](CC(=O)NCc2cccc3ccccc23)C[C@@]2(C(=O)OC)C1=C[C@H](C(C)C)O[C@@H]2C1CC1	–	·	·	·	·	·	·
SMILES	CCHF vOTU inh-1	PriA SSB inh	SARS 3CLpro inh	TcdB GH inh	BH1578 lux ind	VHR inh abs	CCHF vOTU inh-2
COc1ccc(Cl)cc1NC(=O)CN1CCCN(Cc2ccccc2)S1(=O)=O	·	–	·	·	·	·	·
C#CCn1c(=NC(=O)/C=C\c2ccc3c(c2)OCO3)sc2cc(S(N)(=O)=O)ccc21	·	–	·	·	·	·	·
CC(CCc1ccccc1)NC(=O)c1ccc(NC(=O)c2ccccc2)cc1 (stereo unspecified)	32	–	–	–	–	–	–
COc1ccccc1OCC#CCNC(=O)c1cc(-c2ccco2)on1	·	–	·	·	·	·	·
O=C(Oc1ccc2ccc(O)cc2c1)C1CCCCC1	–	–	–	–	–	–	·
Cc1ccccc1Nc1cc2ccccc2c(=O)[nH]1	·	–	–	·	–	–	·
O=C(CSCc1ccccc1)N1CCC(N2CCC(Oc3ccccc3F)CC2)CC1	·	–	·	·	·	·	·
COC1C(OC(=O)/C=C/C=C/C=C/C=C/C(=O)O)CCC2(CO2)C1C1(C)OC1CC=C(C)C (stereo unspecified)	·	–	·	·	·	·	·
Cc1ccc(N/C=C2/Sc3ccccc3NC2=O)cc1	30.6	–	–	·	–	–	–
CCOCCOc1cc(NCc2ccccc2)c2ncn(C(C)C)c2c1	30	–	·	–	–	·	–
COc1ccc(OC)c(NC(=O)C2CC(=O)N(c3ccccc3)C2)c1 (stereo unspecified)	–	–	–	·	–	–	·
COc1ccccc1N(C)S(=O)(=O)c1ccc(C(=O)Nc2cccc(S(=O)(=O)N3CCOCC3)c2)cc1	34.9	–	·	–	–	·	–
COc1ccc2c(c1)Cc1sc(NC(=O)c3ccco3)nc1-2	104.6	–	–	·	–	–	–
CCCCN(CCCC)S(=O)(=O)c1ccc(NC(=O)c2ccc([N+](=O)[O-])cc2Cl)cc1	29.9	–	–	·	–	–	–
Cc1cccc(-c2noc(Cn3cnc4c(nnn4Cc4cccc(F)c4)c3=O)n2)c1	·	–	·	·	·	·	·
COc1cc(C=c2c3ccccc3n3c2cc(-c2ccccc2)[n+]3C)cc(OC)c1OC	84.9	–	·	–	–	·	69.0
O=C(NCCc1ccccc1)c1ccc2nc(-c3ccco3)c(-c3ccco3)nc2c1	·	–	–	·	–	–	·
CCCCNc1ccc2nsnc2c1[N+](=O)[O-]	56.9	–	–	·	–	–	–
CN(C(=O)c1ccc(NC(=O)Cc2cccc(NC(=O)C3CCN(C(=O)C4CCCC4)CC3)c2)cc1)C1CCCC1	–	–	·	–	–	·	·
O=C(CNC(=O)N1CC(=O)Nc2ccccc21)Nc1ccccc1F	–	–	–	–	–	–	·
CCOC(=O)C1(C)CCCCCN1C(=O)c1ccc(OC)c(C(F)(F)F)c1 (stereo unspecified)	34.5	·	·	–	–	·	–
O=[N+]([O-])c1ccccc1NN=Cc1ccccc1	·	–	·	·	·	·	·
CC(C)(C)C(=O)NCC(=O)N1CCOC(c2ccccc2)C1 (stereo unspecified)	·	–	·	·	·	·	·
Cc1nn(-c2ccc(F)cc2)c(C)c1NS(=O)(=O)c1ccc(Cl)cc1	30	–	–	–	–	–	–
CN(C(=O)c1ccc(NC(=O)Cc2cccc(NC(=O)C3CCN(C(=O)C4CCCCC4)CC3)c2)cc1)C1CC1	34	–	·	–	–	·	–
CC(C)Oc1ccc(CN2CCC2(C)C(=O)Nc2ccc3c(c2)OCO3)cc1 (stereo unspecified)	34	·	·	–	–	·	–
CCc1nc2c(OCCC3CCCCC3)cccn2c1N(C)C(=O)c1ccc(C)cc1	37.2	·	·	–	–	·	–
O=C(OCC(=O)N1CCc2ccccc21)c1ccc([N+](=O)[O-])o1	40	–	·	–	–	·	–
